Results: the supplement of paper PMC8253809
Where “and” joins values, the source holds several entries; their conditions need not be identical. Equal entries are not always repeated.

Tests used:
Test in all cases: growth inhibition (% activity, log2 RLU normalised to DMSO / staurosporine); higher = more growth inhibition
Conditions in all cases: 33 µM
DIPGX29 = test system: DIPGX29 (H3.3 K27M diffuse intrinsic pontine glioma line)
Outline: (§1)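 On Geltrex-coated 384-well plates, pHGG cell lines and H9-derived neural stem cells were grown with approved drugs pinned in at a single final concentration of about 33 μM, in triplicate, for 7 days at 37 °C, 5% CO2. Per-plate normalisation of log2-transformed CellTiter-Glo luminescence to % activity between solvent and positive control wells followed. Each growth-inhibition value is the median over the replicates.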

DIPGX37 = test system: DIPGX37 (H3.3 K27M diffuse intrinsic pontine glioma line)
Outline: as §1

DIPGX7 = test system: DIPGX7 (H3.3 K27M diffuse intrinsic pontine glioma line)
Outline: as §1

DIPGX9 = test system: DIPGX9 (diffuse intrinsic pontine glioma line)
Outline: as §1

HGGX39 = test system: HGGX39 (paediatric high-grade glioma line)
Outline: as §1

HGGX6 = test system: HGGX6 (H3.3 G34R paediatric high-grade glioma line)
Outline: as §1

HNSC = test system: HNSC
Outline: as §1

SUDIPGIV = test system: SUDIPGIV (diffuse intrinsic pontine glioma line)
Outline: as §1

SUDIPGVI = test system: SUDIPGVI (diffuse intrinsic pontine glioma line)
Outline: as §1

SUDIPGXIII = test system: SUDIPGXIII (diffuse intrinsic pontine glioma line)
Outline: as §1

Structure (SMILES)	growth inhibition (DIPGX29)	growth inhibition (DIPGX37)	growth inhibition (DIPGX7)	growth inhibition (DIPGX9)	growth inhibition (HGGX39)	growth inhibition (HGGX6)	growth inhibition (HNSC)	growth inhibition (SUDIPGIV)	growth inhibition (SUDIPGVI)	growth inhibition (SUDIPGXIII)
CC(C)OC(=O)C(C(=O)OC(C)C)=C1SC=CS1	12.7%	6.67%	26.1%	4.32%	8.43%	13.3%	43.7%	16.3%	-3.26%	2.97%
N=c1nc(N2CCCCC2)cc(N)n1O	0.473%	-0.191%	0.732%	-0.0641%	-0.0574%	-3.42%	1.05%	-0.657%	1.35%	-1.69%
O=C(c1ccccc1)c1ccc2n1CCC2C(=O)O (stereo not given)	1.07%	-0.408%	0.977%	-1.13%	-0.11%	1.54%	-1.61%	-5.47%	0.251%	0.0715%
COC(=O)C1=C(C)NC(C)=C(C(=O)OC2CCCN(Cc3ccccc3)C2)C1c1cccc([N+](=O)[O-])c1 (stereo not given)	3.05%	0.403%	2.15%	3.22%	6.94%	-0.555%	33.4%	3.22%	-1.31%	2.1%
CNC(=O)c1cc(Oc2ccc(NC(=O)Nc3ccc(Cl)c(C(F)(F)F)c3)cc2)ccn1	35.1%	67.2%	28.2%	25.6%	50.7%	32%	76.1%	41.2%	60.7%	69.3%
CCCC(=O)Nc1ccc(OCC(O)CNC(C)C)c(C(C)=O)c1 (stereo not given)	-1.23%	-0.501%	-1.01%	-0.6%	-0.175%	0.315%	-4.5%	-0.848%	-2.3%	-1.79%
CCCC(=O)O[C@]1(C(=O)COC(C)=O)CC[C@H]2[C@@H]3C[C@H](F)C4=CC(=O)C=C[C@]4(C)[C@@]3(F)[C@@H](O)C[C@@]21C	1.5%	1.44%	-0.393%	2.91%	2.12%	0.881%	-3.23%	-4.91%	-0.161%	1.12%
CCCCc1oc2ccc(NS(C)(=O)=O)cc2c1C(=O)c1ccc(OCCCN(CCCC)CCCC)cc1	58.9%	57.4%	57%	57.4%	56.2%	60.2%	55.5%	57.7%	59.4%	24.1%
CC1(C)O[C@@H]2C[C@H]3[C@@H]4CCC5=CC(=O)C=C[C@]5(C)[C@H]4[C@@H](O)C[C@]3(C)[C@]2(C(=O)CO)O1	0.656%	2.84%	-0.564%	3%	2.23%	1.78%	-4.33%	0.0175%	-0.194%	2.31%
O=C1CC[C@@H](C(=O)N2CSC[C@H]2C(=O)O)N1	2.29%	1.19%	1.62%	1.89%	3.63%	2.97%	2.12%	1.86%	2.32%	-0.296%
CCN(Cc1ccncc1)C(=O)C(CO)c1ccccc1 (stereo not given)	-2.54%	-1.96%	-1.34%	-0.78%	-1.19%	0.149%	-4.87%	-1.01%	-0.507%	-1.24%
CN1CCC(=C2c3ccccc3C=Cc3ccccc32)CC1	1.58%	-0.405%	-0.277%	2.34%	7.18%	-0.0199%	1.09%	3.58%	1.48%	1.93%
CN1CCN(c2c(F)cc3c(=O)c(C(=O)O)cn(CCF)c3c2F)CC1	1.06%	4.17%	2.04%	2.14%	2.42%	-0.149%	5.69%	2.18%	2.45%	-2.39%
CC(C)(CO)[C@@H](O)C(=O)NCCC(=O)O	-2.53%	-0.522%	-0.818%	-0.68%	-0.909%	-0.397%	-0.802%	-0.366%	-3.69%	1.65%
CC(=O)O[C@]1(C(C)=O)CC[C@H]2[C@@H]3C=C(C)C4=CC(=O)CC[C@]4(C)[C@H]3CC[C@@]21C	0.869%	1.56%	2.71%	1.56%	-0.284%	-3.03%	-2.32%	-1.52%	-0.924%	1.41%
COC(=O)C1=C(C)NC(C)=C(C(=O)OCCN(C)Cc2ccccc2)C1c1cccc([N+](=O)[O-])c1 (stereo not given)	1.83%	4.39%	2.64%	2.12%	6.81%	0.277%	13%	3.58%	-1.74%	2.92%
C[C@@H](c1ncncc1F)[C@](O)(Cn1cncn1)c1ccc(F)cc1F	0.619%	-0.0255%	0.392%	0.104%	0.756%	-0.00667%	1.22%	-1.27%	-1.71%	-0.404%
Cc1cccc(Nc2ccncc2S(=O)(=O)NC(=O)NC(C)C)c1	-1.52%	1.45%	-0.371%	-0.205%	1.47%	-0.821%	-0.596%	-1.46%	1.11%	1.52%
C=C1c2c(Cl)ccc(O)c2C(=O)C2=C(O)[C@]3(O)C(=O)C(C(N)=O)=C(O)[C@@H](N(C)C)[C@@H]3[C@@H](O)[C@H]12.O=C(O)c1cc(S(=O)(=O)O)ccc1O	3.13%	1.57%	2.88%	2.29%	8.03%	6.26%	8.17%	7.96%	4.89%	3.19%
C[C@@H]1[C@H](O)[C@@H](C)/C=C/C=C/C=C/C=C/C=C/C=C/C=C/[C@H](O[C@@H]2O[C@H](C)[C@@H](O)[C@H](N)[C@@H]2O)C[C@@H]2O[C@](O)(C[C@@H](O)C[C@@H](O)[C@H](O)CC[C@@H](O)C[C@@H](O)CC(=O)O[C@H]1C)C[C@H](O)[C@H]2C(=O)O	1.5%	0.689%	0.985%	2.51%	1.45%	3.13%	2.79%	-0.529%	0.154%	1.88%

Structure (SMILES)	growth inhibition (DIPGX29)	growth inhibition (DIPGX37)	growth inhibition (DIPGX7)	growth inhibition (DIPGX9)	growth inhibition (HGGX39)	growth inhibition (HGGX6)	growth inhibition (HNSC)	growth inhibition (SUDIPGIV)	growth inhibition (SUDIPGVI)	growth inhibition (SUDIPGXIII)
O=C(O)C1(C(=O)O)CCC1.[NH2-].[NH2-].[Pt+2]	-2.53%	0.00905%	-1.49%	-0.992%	-2.69%	-4.21%	4.08%	-3.4%	-3.41%	-0.0982%
CCC[C@@H]1C[C@@H](C(=O)N[C@@H]([C@H]2O[C@H](SC)[C@H](O)[C@@H](O)[C@H]2O)[C@H](C)Cl)N(C)C1	1.54% and 0.31%	0.378% and 0.388%	2.54% and -0.297%	-0.222% and -0.00863%	1.92% and 0.31%	0.389% and -3.2%	3.24% and 18.2%	2.02% and 2.11%	2.1% and -0.349%	-1.04% and -3.03%
COC(=O)C1=C(C)NC(C)=C(C(=O)OC(C)C)C1c1cccc2nonc12 (stereo not given)	-2.46%	-3.83%	1.18%	-3.89%	-6.2%	-4.5%	-4.73%	-4.11%	-12.6%	3.66%
CC(C)c1nc(CN(C)C(=O)N[C@@H](CCN2CCOCC2)C(=O)N[C@H](CC[C@H](Cc2ccccc2)NC(=O)OCc2cncs2)Cc2ccccc2)cs1	3.78%	0.997%	0.492%	2.24%	2.07%	1.63%	1.95%	-0.101%	3.61%	-0.613%
O.O=[Si]=O.O=[Si]=O.O=[Si]=O.O=[Si]=O.[O]=[Mg].[O]=[Mg].[O]=[Mg]	-0.0369%	-0.00885%	-1.3%	0.668%	1.22%	0.613%	-1.22%	0.589%	0.8%	0.62%
CN1CCN2c3ncccc3Cc3ccccc3C2C1 (stereo not given)	-2.74%	-1.56%	-0.7%	-1.19%	1.93%	-2.31%	2.94%	-0.123%	-5.43%	-0.736%
CCCCOc1ccc(C(=O)CCN2CCCCC2)cc1	3.95%	1.81%	13%	3.6%	8.09%	7.94%	6.88%	0.947%	1.6%	1.44%
COc1ccc2c(c1OC)C(=O)O[C@@H]2[C@H]1c2c(cc3c(c2OC)OCO3)CCN1C	-0.0995%	0.428%	-0.697%	-1.08%	0.078%	1.48%	-1.88%	-0.28%	-0.0763%	1.03%
CNCCC(Oc1ccc(C(F)(F)F)cc1)c1ccccc1 (stereo not given)	8.11%	2.62%	1.4%	0.851%	2.21%	0.48%	1.75%	1.62%	0.57%	2.42%
CN(C)CCCN1c2ccccc2Sc2ccc(Cl)cc21	-1.92%	-1.4%	0.129%	-1.08%	0.279%	-2.17%	24.1%	-0.706%	-5.1%	2.77%
CO[C@@H]1[C@@H](OC(N)=O)[C@@H](O)[C@H](Oc2ccc3c(O)c(NC(=O)c4ccc(O)c(CC=C(C)C)c4)c(=O)oc3c2C)OC1(C)C	-0.0643%	3.02%	1.66%	0.55%	3.59%	-2.58%	12.1%	4.51%	2%	-0.64%
COc1cnc(NS(=O)(=O)c2ccc(N)cc2)nc1	-0.629%	0.775%	-0.856%	0.181%	-0.248%	0.442%	0.00282%	-1.59%	0.403%	1.01%
CCC(C)(C)c1ccc(CC(C)CN2C[C@@H](C)O[C@@H](C)C2)cc1 (stereo not given in full)	9.06%	6.3%	36.9%	0.0137%	15.3%	11.1%	8.57%	11.7%	-11.5%	-7.54%
CC1(C)S[C@@H]2[C@H](NC(=O)C(C(=O)O)c3ccccc3)C(=O)N2[C@H]1C(=O)O (stereo not given in full)	0.227%	2.06%	0.432%	0.809%	2.53%	1.87%	0.956%	-0.316%	3.27%	0.516%
Nc1nc(N)c2nc(-c3ccccc3)c(N)nc2n1	5.33%	1.67%	1.42%	1.23%	3.58%	1.3%	3.87%	3.03%	5.65%	0.714%
CN(Cc1cnc2nc(N)nc(N)c2n1)c1ccc(C(=O)N[C@@H](CCC(=O)O)C(=O)O)cc1	1.2%	1.21%	2.57%	0.922%	3.95%	1.8%	2.32%	-0.562%	3.38%	0.468%
Clc1cccc(Cl)c1NC1=NCCN1	1.49%	-3.42%	1.12%	0.614%	1.32%	0.951%	2.98%	0.943%	-1.83%	-1.09%
O=C(O)c1cn(-c2ccc(F)cc2)c2cc(N3CCNCC3)c(F)cc2c1=O	1.77%	0.654%	2.46%	2.37%	4.02%	3.31%	1.3%	4.25%	3.85%	0.944%
Fc1ccc([C@@H]2CCNC[C@H]2COc2ccc3c(c2)OCO3)cc1	1.88%	0.828%	1.44%	-0.123%	-1.48%	0.754%	54.9%	-0.812%	-0.542%	1.2%
O=C(O)c1cc(=O)c2ccccc2o1	-0.199%	-0.128%	0.253%	1.55%	0.445%	-1.13%	-0.975%	0.468%	2.48%	0.672%
